Reference: PubChem BioAssay AID624330 (Southern Research Specialized Biocontainment Screening …, 2012)
About 2,100 (0.62%) of roughly 340,000 compounds were called active.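 How the source made its calls: active means first-screen hits whose inhibition reached a set limit at any dose in the follow-up dose series; inconclusive means inhibition above the set first-screen limit but never retested; inactive means the rest.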 These entries were drawn from the full list. Measured potencies and affinities stand elsewhere.

What follows are compounds tested against Rac GTPase-activating protein 1 (Homo sapiens) (UniProt Q9H0H5) (assay: MgcRacGAP GTPase-activating activity inhibitors, confirmation, biochemical, ADP Hunter fluorescence, primary and confirmatory (AID 624330;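 further: fluorescence reports GDP produced by GAP-driven GTP hydrolysis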)). Details: MgcRacGAP-stimulated Rac1 GTP hydrolysis, at 30 µM, hits give high values, GST-tagged Rac1 F28L mutant substrate.
Chain of Rac GTPase-activating protein 1 (Homo sapiens) (Q9H0H5 whole entry, looked up): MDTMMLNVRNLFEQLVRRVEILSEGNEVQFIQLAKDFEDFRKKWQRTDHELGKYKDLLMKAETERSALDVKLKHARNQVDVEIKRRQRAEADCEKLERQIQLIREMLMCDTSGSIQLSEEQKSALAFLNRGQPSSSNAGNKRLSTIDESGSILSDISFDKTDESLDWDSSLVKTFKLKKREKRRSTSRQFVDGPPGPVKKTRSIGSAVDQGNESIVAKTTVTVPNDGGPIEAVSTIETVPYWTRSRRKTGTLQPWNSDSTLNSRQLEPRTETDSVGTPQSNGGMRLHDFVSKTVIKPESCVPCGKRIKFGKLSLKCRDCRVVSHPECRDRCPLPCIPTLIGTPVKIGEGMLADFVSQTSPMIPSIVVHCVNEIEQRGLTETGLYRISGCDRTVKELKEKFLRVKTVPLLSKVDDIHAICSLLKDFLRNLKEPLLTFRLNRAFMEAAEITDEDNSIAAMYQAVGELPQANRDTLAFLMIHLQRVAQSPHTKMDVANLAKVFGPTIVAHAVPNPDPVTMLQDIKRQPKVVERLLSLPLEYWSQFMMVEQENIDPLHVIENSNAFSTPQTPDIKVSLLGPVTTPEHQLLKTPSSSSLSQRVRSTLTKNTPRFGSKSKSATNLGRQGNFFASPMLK

inhibition, inactive:
Cc1ccc(S(=O)(=O)N2CCC(C(=O)OC(C)C(=O)N3CCOCC3)CC2)cc1 (centres undefined) 4.25%, CCc1ccc(NC(=O)c2n[nH]c(=O)c3ccccc23)cc1 2.23%, COc1ccc(N2CCN(C(=O)CCN3C(=O)C4C5C=CC(C5)C4C3=O)CC2)cc1 (centres undefined) 10.9%, CCn1cc(CNC(=O)C2CCC(=O)N(CCc3cccc(F)c3)C2)cn1 (centres undefined) 4.69%, CCCNC(=O)COC(=O)C1CCN(S(=O)(=O)c2ccc3c(c2)OCCO3)CC1 2.29%, O=C(CCCC(=O)NCC1CCCO1)NCC1CCCO1 (centres undefined) 7.04%, O=C(CN1CCN(c2ccc(F)cc2)CC1)NCC1CCCO1 (centres undefined) 12.3%, COc1ccccc1CC(=O)NCC1CCCO1 (centres undefined) 14.3%, O=C(CSCSCC(=O)NCC1CCCO1)NCC1CCCO1 (centres undefined) 9.35%, Cc1cccc(C(C)C)c1NC(=O)Cc1ccc(S(=O)(=O)N2CCOCC2)s1 6.93%, COCCC(=O)N1CCCC(CCC(=O)NCc2ccc(F)c(F)c2)C1 (centres undefined) 4.17%, COc1ccc2nc3cc([N+](=O)[O-])ccc3c(NNc3ccc([N+](=O)[O-])cc3)c2c1 1.37%, COc1cc2c(cc1OC)-c1cc(NC3CC3)nc(=O)n1CC2 3.36%, Cc1ccc(NC(=O)c2csc(-c3ccccc3)c2C)cc1 9.66%, CCOC(=O)c1c(C)[nH]c(C(=O)CN2CCOCC2)c1C 2.51%, CCOC(=O)c1c(C)[nH]c(C(=O)N2CCN(CC)CC2)c1C 2.01%, COC(=O)c1cc(OC)c(OC)cc1NC(=O)c1cc(OC)cc(OC)c1 -0.7%, CCOc1ccccc1N1CCN(Cc2ccco2)CC1 14.9%, CCOc1ccccc1N1CCN(C(=O)CC(C)(C)C)CC1 -0.74%, CCC(=O)c1cn(CC(=O)Nc2cc(C)ccc2C)c2ccccc12 13.6%, O=C(CNC(=O)c1ccc(Br)o1)NNC(=O)c1ccccc1O 6.63%, COc1cc(CNc2ccc(N3CCCC3)cc2)cc(Cl)c1OC 1.89%, CCOc1cc(CNc2ccc(Br)cc2)cc(Br)c1OCC(=O)NC(C)(C)C -3.09%, CCOc1cc(C(=O)Nc2ccc(N3CCOCC3)cc2)cc(Br)c1OC 2.59%, CCOc1cc(CNc2ccccc2)cc(Br)c1OCC(=O)NC(C)(C)C 6.03%, CCOc1c(Cl)cc(CNc2ccc(N3CCCC3)cc2)cc1OC 36.9%, CCOc1cc(CNc2ccc3c(c2)OCCO3)cc(Br)c1OCC 30%, COc1cc(CC(=O)Nc2ccc(N3CCOCC3)cc2)cc(OC)c1OC 4.24%, CCOc1cc(CNc2ccc3c(c2)OCCO3)cc(Br)c1OC 23.8%, COCCNC(=O)/C(C#N)=C/c1ccc(O)cc1 15.1%, CC(C)CCc1noc(CN2CCC(C(=O)N3CCOCC3)CC2)n1 7.77%, Cc1cccc(C2NS(=O)(=O)N=C2N)c1 (centres undefined) 4.81%, NC(=O)c1c(NC(=O)C2c3ccccc3Oc3ccccc32)sc2c1CCCCC2 10.9%, Oc1c(C=C2N=c3ccccc3=N2)sc(=S)n1-c1ccc2ccccc2c1 9.34%, O=C(CN(c1ccccc1)S(=O)(=O)c1ccccc1)Nc1ccc(F)cc1 -5.62%, Cc1ccc(NC(=O)c2ccccc2F)cc1S(=O)(=O)N1CCCCCC1 -2.21%, CCn1c(CSc2nc3ccccc3s2)nnc1SCC(=O)c1ccc(Cl)cc1 -0.25%, CCn1c(CSc2nc3ccccc3s2)nnc1SCC(=O)c1ccc(O)cc1O 6.52%, COc1ccccc1N(CC(=O)NCC1CCCO1)C(=O)CCC(=O)Nc1cc(C)on1 (centres undefined) 2.95%, COc1ccc(-c2noc(CN(C)Cc3ccccc3)n2)cc1 15.4%, O=C(CCSCc1ccccc1Cl)NC1CCCCC1 5.37%, O=Nc1c(O)ccc2cc(S(=O)(=O)O)ccc12 13.3%, O=C(O)c1cc2cc(S(=O)(=O)O)ccc2cc1O 6.33%, O=P(c1ccccc1)(c1ccccc1)c1cc(S(=O)(=O)O)ccc1O 5.95%, Nc1ccc2c(O)cc(S(=O)(=O)O)cc2c1 19.4%, COc1ccccc1Nc1ccc(NS(=O)(=O)c2ccc(C(C)=O)cc2)cc1 23.2%, COc1ccccc1Nc1ccc(N)cc1 10.5%, Nc1cccc2cc(S(=O)(=O)O)ccc12 20.9%, Nc1cc(S(=O)(=O)O)cc2ccc(S(=O)(=O)O)cc12 6.2%, CCc1ccccc1NC(=O)c1ccc(NCCc2ccccc2)c([N+](=O)[O-])c1 10.6%, C/C(=N\NC(=O)c1cccs1)C(C)(C)C -0.86%, O=C(Nc1cccc(F)c1)Nc1ccnn1C1CCN(C(=O)c2ccccn2)CC1 4.39%, CC1CCCCC1NC(=O)c1ccco1 (centres undefined) 0.81%, COc1cccc(Oc2ccc3nnc(C(F)(F)F)n3n2)c1 -1.34%, C[C@@H](O)CNC(=O)c1[nH]cnc1C(=O)Nc1cccc(Cl)c1 16.2%, Nc1ccccc1-c1n[nH]c(=S)s1 25.6%, CCN(c1ccc(OC)cc1)S(=O)(=O)c1nnc(NC(=O)C(C)C)s1 3.54%, O=C(O)c1ccccc1C(=O)c1ccc(-c2ccccc2)cc1 8.16%, CCN1CCN(c2ccc(S(=O)(=O)N3CCOCC3)cc2NC(=O)c2ccccc2SC)CC1 3.45%, CCC(=O)Nc1cc(-c2nn(C)c(=O)c3ccccc23)ccc1OC 5.48%, O=C(COc1ncnc2cc([N+](=O)[O-])ccc12)NCCc1ccc(Cl)cc1 -7.58%, Cc1ccc(NC(=O)c2cc(NC(=O)c3ccco3)ccc2N2CCOCC2)cc1Cl -19.1%, Cc1ccc(S(=O)(=O)Nc2ccc(O)c(S(=O)(=O)c3ccc(C)cc3)c2)cc1 6.97%, Nc1ccc(C(=O)Nc2ccc3c(O)cc(S(=O)(=O)O)cc3c2)cc1 14.1%, O=S(=O)(c1ccccc1)c1cc(O)ccc1O 6.16%, Cc1cc(=O)oc2cc(Nc3ccccc3)ccc12 6.98%, O=S(=O)(O)c1cccc2cccc(Nc3ccccc3)c12 13.4%, CC(=O)Nc1ccc2c(O)cc(S(=O)(=O)O)cc2c1 6.64%, CCCN(CCC)C(=O)C1CCCN(S(=O)(=O)c2ccc3c(c2)oc(=O)n3C)C1 (centres undefined) 7.01%, O=C(COC(=O)Cc1ccc(Br)cc1)NC1CC1 4.98%, O=C(COc1ccc(Cl)cc1)N(Cc1ccccc1)c1nc(-c2ccccc2)cs1 9.03%, O=c1n(-c2ccccc2)c(=O)n2n1CCCC2 -0.32%, CCCCN(CC)CCCNC(=O)CC1Oc2ccccc2NC1=O (centres undefined) 0.11%, CCOc1ccccc1C(C(=O)NC1CCCC1)N(Cc1ccco1)C(=O)CNC(=O)c1ccco1 (centres undefined) 5.39%, O=C(CN1c2ccccc2Sc2ccccc21)NNC(=S)Nc1ccc(Cl)cc1 15.4%, CCOC(=O)C(CO)(NC(C)=O)C(=O)OCC 3.77%, COc1ccccc1OCc1cc(C(=O)N2CC3C[C@@H]4CC2C[C@H](C3)C4)no1 3.59%, CCOc1ccccc1NC(=O)C(OC(=O)c1ccccc1)c1ccccc1 (centres undefined) 12.2%, CN(C)CCNC(C(=O)Nc1cc(Cl)cc(Cl)c1)c1ccccc1 (centres undefined) 5.37%, CCOc1ccccc1NC(=O)C(OC(=O)C1CC1)c1ccccc1 (centres undefined) -2.99%, CCOc1ccccc1NC(=O)C(NCC1CCCCC1)c1ccccc1 (centres undefined) 4.44%, CCC(C(=O)Nc1cccc(C(F)(F)F)c1)c1ccccc1 (centres undefined) 17.9%, CCOc1ccccc1NC(=O)C(NCCc1ccc(OC)cc1)c1ccccc1 (centres undefined) -0.19%, CC(NC(=O)c1ccco1)C(=O)N1CCCCC1 (centres undefined) 3.98%, O=C(COC(=O)c1cccnc1Cl)NC1CCCCC1 4.82%, CC(C)Cc1cc(C(=O)N2CCN(c3ccc(F)cc3)CC2)no1 0.62%, COc1cccc(C(=O)NC(=S)Nc2ccccc2N2CCOCC2)c1 6.71%, COc1ccc(C)cc1S(=O)(=O)N1CCC(C(=O)NCCc2ccccc2)CC1 14.5%, COC(=O)c1ccc(Cl)c(NC(=O)CSc2nnc(-c3ccncc3)o2)c1 4.07%, OC1CCN(Cc2cn(Cc3ccccc3)nc2-c2cc3ccccc3o2)CC1 5.47%, O=C(Nc1ccc(Cl)cc1)Nc1nnc(CSCc2ccccc2Cl)s1 12.1%, CN(C(=O)COc1ccccc1)c1ccc([N+](=O)[O-])cc1 7.5%, Cc1ccccc1OCCNC(=O)c1ccco1 3.61%, Cc1ccc(C(=O)NCC(C)NC(=O)c2ccc(C)c(C)c2)cc1C (centres undefined) 4.02%, CCOc1ccc(N2CC(C(=O)NCc3ccco3)CC2=O)cc1 (centres undefined) -1.21%, Cc1onc(-c2ccccc2)c1C(=O)NC(=S)NNC(=O)c1ccncc1 0.31%, CCCN(C(=O)Cc1csc(-c2ccccc2)n1)C1CCS(=O)(=O)C1 (centres undefined) 4.87%, CCOC(=O)c1c(NC(=O)CSc2cccc[n+]2[O-])sc(C(=O)Nc2ccccc2)c1C 7.58%, CCOC(=O)c1c(NC(=O)CN2CCN(C)CC2)sc(C(=O)Nc2ccccc2)c1C 8.53%
